An excerpt weighted towards active compounds, which were near 19% of everything screened.
Giardia kill – Small Molecules that selectively kill Giardia lamblia: qHTS. Giardia lamblia trophozoite viability. activity change, % at 7.66 µM, hits read low. 0.15% of 340,000 active; in the data active = activity change below about -80%; inconclusive = between about -30% and that limit;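 note: parasites exposed to compound for two days anaerobically before the ATP read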
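Media and compound were dispensed first, then trophozoites at 100 cells/well; plates sat 48 hrs at 37 deg C without oxygen before ATP luminescence reagent was added and read after 15-30 min at room temperature.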
TDP1 cell CPT – qHTS for Inhibitors of human tyrosyl-DNA phosphodiesterase 1 (TDP1): qHTS in cells in presence of CPT; AID 686979, 2013; chicken DT40 Tdp1-/-;hTDP1 cells + 20 nM CPT, ATP luminescence, 48 h; Potency, µM (series often up to 46.2 µM), without a hit: top-dose activity change, negative = growth inhibition, most hits filed as inhibitors; 12% of 420,000 active; note: potency is the fitted concentration of half-maximal effect; nearly all actives have a fitted effect of over 55% in size
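Cell growth measured by CellTiter-Glo luminescence after a minimum 48 h, 37 C compound exposure with 20 nM CPT in Tdp1-knockout DT40 cells stably expressing hTDP1, seeded 400/well; qHTS titration format.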
IL-1B inflam inh – qHTS for Inhibitors of Inflammasome Signaling: IL-1-beta AlphaLISA Primary Screen; THP-1 LPS/ATP IL-1B secretion, AlphaLISA, 16 h; hits give low values; activity change, % at 57.5 µM; 4.7% of 360,000 active; AID 743279, 2014; in the data active = activity change below about -50%; inconclusive = mostly about -30% to -49%
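Secreted IL-1B measured by AlphaLISA bead assay after 16 h compound exposure of THP-1 cells; compounds (final up to 57.5 uM) added 1 h before LPS (250 ng/mL) and ATP (1.25 mM) stimulation; lower signal means less secretion.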
TDP1 inh – qHTS Assay for Inhibitors of Tyrosyl-DNA Phosphodiesterase (TDP1); 0.28% of 350,000 active; Tyrosyl-DNA phosphodiesterase 1 (Homo sapiens), Q9NUW8; recombinant TDP1, AlphaScreen DNA substrate cleavage; AID 485290, 2010; Potency, µM (doses to about 130 µM), without a hit: top-dose activity change, negative = inhibition, most hits filed as inhibitors; note: potency is the fitted concentration of half-maximal effect; nearly all actives have a fitted effect of over 40% in size
Target sequence (Q9NUW8 whole entry, looked up): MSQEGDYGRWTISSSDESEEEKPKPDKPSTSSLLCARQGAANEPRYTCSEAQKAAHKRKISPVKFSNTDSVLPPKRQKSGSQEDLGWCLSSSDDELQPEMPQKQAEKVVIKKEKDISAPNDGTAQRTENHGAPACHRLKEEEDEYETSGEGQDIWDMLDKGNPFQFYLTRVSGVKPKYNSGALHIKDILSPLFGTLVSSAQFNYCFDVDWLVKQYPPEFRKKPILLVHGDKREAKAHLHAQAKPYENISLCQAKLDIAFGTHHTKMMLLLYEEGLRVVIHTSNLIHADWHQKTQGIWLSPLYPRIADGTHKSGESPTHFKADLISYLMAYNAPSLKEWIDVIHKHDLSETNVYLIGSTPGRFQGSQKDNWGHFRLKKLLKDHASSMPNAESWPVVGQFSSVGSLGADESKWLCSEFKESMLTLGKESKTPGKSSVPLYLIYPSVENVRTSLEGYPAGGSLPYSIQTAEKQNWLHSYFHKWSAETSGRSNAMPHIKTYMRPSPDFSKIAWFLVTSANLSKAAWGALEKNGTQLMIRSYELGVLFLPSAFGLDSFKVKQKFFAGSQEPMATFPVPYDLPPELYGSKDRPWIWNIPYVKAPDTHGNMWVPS
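Here, a 5' biotin and 3' phosphotyrosine-FITC DNA oligonucleotide reports Tdp1 activity: intact substrate bridges AlphaScreen beads, while cleavage leaves a 3' phosphate and drops signal. All incubations at room temperature.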
ELG1 repair inh – qHTS screen for small molecules that inhibit ELG1-dependent DNA repair in human embryonic kidney (HEK293T) cells expressing luciferase-tagged ELG1; HEK293T ELG1-luciferase reporter, luminescence, 16 h; DNA damage induced by 5-fluorouridine; Potency, µM (highest dose often 46.1 µM), without a hit: at the top dose activity change, negative = inhibition, usual class: inhibitors; 2.3% of 330,000 active; AID 504467, 2011; note: potency is the fitted concentration of half-maximal effect; nearly all actives have a fitted effect of over 55% in size
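DMSO vehicle served as the neutral condition. Each well held 2,000 cells given 5-fluorouridine plus compound; after 16 hr at 37 °C/5% CO2, ONE-Glo was added and luciferase measured 30 min later.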
DT40 TDP1 no CPT – qHTS for Inhibitors of human tyrosyl-DNA phosphodiesterase 1 (TDP1): qHTS in cells in absence of CPT; DT40 Tdp1-/- hTDP1 cells, no CPT, ATP luminescence, 48 h; Potency, µM (highest dose often 46.2 µM), inactives show at the highest dose activity change, negative = growth inhibition, hits mostly inhibitors; 15% of 420,000 active; AID 686978, 2013; note: potency is the fitted concentration of half-maximal effect; nearly all actives have a fitted effect of over 55% in size
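Stably hTDP1-transfected Tdp1-null chicken DT40 cells were treated with library compounds minus camptothecin and grown for at least 48 hr at 37 °C, after which cellular ATP was quantified by luminescence.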
Starred values were filed as active, the others as inactive; ? = inconclusive; nt = no result shown; [ ] = another dose, or the depositor's remark. Unless noted, calls come from the whole dose curve; as a rule, active = well fitted curve in the direction sought with a large enough effect; inconclusive = small, poorly fitted or top-dose-only effect, or another doubt; inactive = no such curve, though single readings can be large; an effect the other way counts as inactive or inconclusive. % is set by controls: 0 for no effect and ±100 for the full control effect.

SMILES	Giardia kill	TDP1 cell CPT	IL-1B inflam inh	TDP1 inh	ELG1 repair inh	DT40 TDP1 no CPT
Nc1ncnc2c1ncn2[C@@H]1O[C@H](CNC(=O)[C@@H](N)Cc2ccc(C(F)(F)F)cc2)[C@@H](O)[C@H]1O	-5.8	8.0%	18.8	0.7%[56.1 µM]	?	-3.2%
COc1cccc(N2CCN(C(=O)c3cc(-c4ccccc4)nc4c3cnn4C(C)C)CC2)c1	17.4	?	?	3.4%	11.6µM*	?
O=C(NN1C(=O)/C(=C/c2cccs2)SC1=S)c1ccncc1	-1.5	1.9%	-8.6	3.6%	4.11µM*	-11.6%
OCCN(Cc1ccccn1)Cc1ccccn1	nt	?	28.4	nt	nt	?
CCOc1ccccc1OCCCC(=O)Nc1cccc(-n2cnnn2)c1C	-9.6	-17.3%	20.3	1.6%	-0.9%	-0.2%
COc1ccc(NC(=O)c2ccc3c(=O)n(-c4ccc(OC)cc4OC)c(=S)[nH]c3c2)c(OC)c1	-4.3	23.1µM*	-11.0	5.1%	?	20.6µM*
COc1ccccc1NC(=O)CN1C(=O)C(C)(C)c2ccccc21	nt	-13.2%	nt	7.7%	nt	-26.9%
CC1(C)C(=O)OC(/C=C\c2cccc([N+](=O)[O-])c2)C(C)(C)C1=O (centres undefined)	-11.7	7.1%	9.1	-8.1%	-5.2%	1.6%
CC(=NO)c1cc(Br)c2cccc3c2c1CC3	nt	3.8%	-8.6	nt	nt	?
CC1(C(=O)NCc2ccco2)Cc2c(-c3ccc(C(N)=O)cc3)ccnc2O1 (centres undefined)	nt	4.11µM*	52.0	nt	nt	3.66µM*
Cc1nn2c(NCCOCCO)c3c(nc2c1-c1ccccc1)CCCC3	-5.8	-13.4%	?	4.8%	-0.6%	?
COc1ccc(C2(CNC(=O)/C=C/c3ccco3)CCCC2)cc1OC	-6.8	?	4.6	5.9%	?	?
CC(=O)c1c(C(C)=O)c(C)n(C(c2ccccc2)c2ccccc2)c1C	0.0	?	-5.4	7.4%	-13.8%	20.6µM*
Cc1cc[n+](-c2[nH]c(=O)sc2/C=N/N=C(\[O-])c2ccccc2)cc1	-5.4	0.8%	0.9	39.8µM*	9.8%	1.4%
O=C(NCc1ccc(Cl)c(Cl)c1)c1cc(C2CCCCN2C(=O)c2cccs2)on1 (centres undefined)	nt	14.6µM*	-18.9	nt	nt	20.6µM*
N#CCCN(C(=O)Nc1ccccc1)C1CCCCC1	10.1	1.6%	20.8	nt	nt	2.9%
CN1CCN(c2ccc(CNC(=O)C3Cc4c(-c5ccccc5)ccnc4O3)cc2)CC1 (centres undefined)	nt	?	-23.6	nt	nt	?
CCOC(=O)c1cccc(NC(=O)CCCn2nc(C)c3c(C)n(-c4ccccc4)nc3c2=O)c1	nt	?	nt	0.0%	nt	?
CCC(C)(C)NC(=O)C1CC(=O)N(CCc2ccc(F)cc2)C1 (centres undefined)	4.7	5.2%	-17.1	nt	-9.4%	-0.5%
COc1ccccc1OCC(=O)N(Cc1nc(-c2ccccc2)no1)C1CCCCC1	-5.4	23.1µM*	-10.0	10.9%	?	20.6µM*
O=C(O)c1ccc(N/N=C/c2ccc(-c3cccc(Cl)c3)o2)cc1	24.3	?	-12.9	-3.9%	?	-10.5%
COc1cccc(C2CC(=O)Nc3cc(OC)c(OC)cc32)c1 (centres undefined)	-7.8	-25.8%	21.3	9.0%	7.1%	-25.1%
O=C(c1cc(S(=O)(=O)N2CCOCC2)ccc1Cl)N1CCc2ccccc2C1	-0.6	-29.8%	8.0	3.6%	-10.0%	?
Cc1c(CCC(=O)NCCCN2CCCC2=O)c(=O)oc2cc(O)ccc12	14.6	11.7%	8.2	nt	?	5.3%
COc1cc(NC(=O)c2cccc([N+](=O)[O-])c2)ccc1NC(=O)c1cc2ccccc2o1	6.8	?	-0.9	nt	-4.4%	8.2µM*
SMILES	Giardia kill	TDP1 cell CPT	IL-1B inflam inh	TDP1 inh	ELG1 repair inh	DT40 TDP1 no CPT
CN(C)CC(=O)c1c(N)n(Cc2ccccc2)c(=O)n(C)c1=O	-13.8	11.4%	2.5	1.8%	7.0%	2.2%
CCN(Cc1ccccc1)C(=O)Cn1c(=O)oc2cc(S(=O)(=O)N3CCCCCC3)ccc21	nt	16.4µM*	nt	7.6%	nt	14.6µM*
Cc1cc(C(=O)N2CCCC(N3CCN(c4ccccc4C)CC3)C2)no1 (centres undefined)	nt	?	19.3	nt	nt	?
O=C(NC(=S)Nc1ccc(Cl)cn1)C(c1ccccc1)c1ccccc1	-11.2	?	0.9	2.9%	?	23.1µM*
O=C(NCC(c1cccs1)N1CCOCC1)c1ccc(Cl)c([N+](=O)[O-])c1 (centres undefined)	11.0	?	-93.6*	0.6%	-10.4%	?
COc1cccc(NC(=O)Nc2nc(-c3ccc(OC)c(OC)c3)cs2)c1	-12.4	18.4µM*	-104.4*	-0.3%	4.11µM*	7.31µM*
COc1ccccc1CC(=O)NO	nt	2.6%	nt	nt	nt	-15.1%
CCCCCc1ccc(S(=O)(=O)NCCc2ccncc2)cc1	-4.3	20.6µM*	?	2.3%	?	16.4µM*
CCC(C)Nc1c2c(nc3c(-c4ccccc4)c(C)nn13)CCC2 (centres undefined)	-12.2	?	?	-1.0%	-29.7%	?
Cc1ccc(NC(=S)NNC(=S)NNc2ccccc2)cc1C	nt	-5.7%	-13.0	nt	nt	23.1µM*
COc1ccc(NC(=O)c2ccccc2N(Cc2ccccc2)S(C)(=O)=O)c(OC)c1	-10.1	23.1µM*	-9.5	nt	?	?
C#CCOCCOCCOCCNc1nc(N2CCN(C(=O)[C@H](Cc3cc4ccccc4[nH]3)n3cc([C@@H](N)C(C)CC)nn3)CC2)nc(N2CCN(C(=O)[C@H](Cc3cc4ccccc4[nH]3)n3cc([C@@H](N)CC(C)C)nn3)CC2)n1 (some centres undefined)	nt	nt	nt	7.7%	-4.8%	nt
N#Cc1cc(C#N)c(N2CCN(c3ccccn3)CC2)nc1N	-15.8	?	31.0	6.4%	?	22.4µM*
Clc1ccc(CNc2ncnc3[nH]ncc23)c(Cl)c1	-2.9	?	-53.8*	nt	nt	16.4µM*
COc1ccc(-c2nc3scc(CCNC(=O)c4cc(OC)cc(OC)c4)n3n2)cc1	nt	?	nt	1.2%	nt	20.6µM*
O=C(CCn1cncn1)NCC1Cc2cc(-c3ccsc3)cc(Cl)c2O1 (centres undefined)	nt	-13.9%	nt	nt	nt	-13.3%
Cc1ccc2c(c1)C1CN(C)CCC1N2C(=O)COc1ccc(N(C)C(=O)c2ccccc2)cc1 (centres undefined)	1.3	5.17µM*	0.0	-0.5%	-7.0%	13µM*
Cc1c(NC(=O)c2nn3c(C(F)(F)F)cc(-c4ccccc4)nc3c2Cl)c(=O)n(-c2ccccc2)n1C	2.4	-1.9%	-50.8*	0.0%	?	?
O=C(Nc1ccc(S(=O)(=O)Nc2nccs2)cc1)/C(=C/c1ccccc1Cl)NC(=O)c1ccccc1	-1.1	13.1%	-5.3	4.6%	7.3%	5.6%

Compound activity as filed in PubChem BioAssay.
